According to PubChem BioAssay (Tox21):
Records with an inconclusive call do not appear. A call without a number means that no potency is given here. Values without a mark were called inactive. Active and inactive are the calls of the source. Unless noted, calls come from the whole dose curve; as a rule, active = well fitted curve in the direction sought with a large enough effect in the repeat runs; inconclusive = weak or mixed curves; inactive = no such curve, though single readings can be large; an effect the other way counts as inactive or inconclusive.

Key:
[1] = qHTS assay to identify small molecule agonists of the vitamin D receptor (VDR) signaling pathway - cell viability counter screen (AID 743224); note: nearly all actives have a fitted effect of over 50% in size
Method in brief: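 Counter screen for cytotoxicity: VDR-bla cells at 2,000 cells/well, 16 h compound exposure, then CellTiter-Glo luminescence after the beta-lactamase measurement.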

[2] = qHTS assay to identify small molecule antagonists of the vitamin D receptor (VDR) signaling pathway - cell viability counter screen (AID 743225); note: nearly all actives have a fitted effect of over 50% in size
Method in brief: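 Cytotoxicity counter screen read by CellTiter-Glo luminescence (30 min, room temperature) in the same wells as the VDR-bla antagonist readout. HEK 293T VDR-UAS-bla cells had 16 h at 37C with compound and 3 nM (final) 1-alpha,25-dihydroxyvitamin D3, then 2 h with FRET substrate.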

[3] = qHTS assay to identify small molecule agonists of the NFkB signaling pathway (AID 1159509; active = well fitted curve in the direction sought with a large enough effect in the signal ratio in the repeat runs, not every such curve was filed as active; the % refers to the signal ratio)
Method in brief: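 Readout: FRET fluorescence, 405 nm excitation, 460/530 nm emission; beta-lactamase expression disrupts FRET. Cells: ME-180 stably carrying NF-kB-driven bla reporter. Compound exposure 5 hr, 37 C, 5% CO2.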

[4] = qHTS assay to identify small molecule agonists of the NFkB signaling pathway - cell viability counter screen (AID 1159515; calls by dose curve; note: nearly all actives have a fitted effect of over 55% in size)
Method in brief: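 Counter screen run alongside the NFkB-bla agonist assay: ME-180 reporter cells exposed to compounds for 5 hr, then lysed with CellTiter-Glo in the same wells. Luminescence, read after 30 min, reflects viable cells.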

[5] = qHTS assay to identify small molecule agonists of the endoplasmic reticulum stress response signaling pathway (AID 1159516; active = well fitted activation curve with a large enough effect in the signal ratio in the repeat runs, not every such curve was filed as active; the % refers to the signal ratio)
Method in brief: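 For this screen, HeLa cells stably carrying beta-lactamase under the ER stress response element received test compounds, positive controls or DMSO for 5 hr at 37 C; B/G FRET substrate was then added and dual-wavelength emission recorded.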

[6] = molecular target: Nuclear receptor ROR-gamma (Homo sapiens) (UniProt P51449); experiment: qHTS assay to identify small molecule antagonists of the retinoid-related orphan receptor gamma (ROR-gamma) signaling pathway (AID 1159521; note: top concentration of the series differs between compounds; nearly all actives have a fitted effect of over 50% in size)
Method in brief: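 Antagonist read-out: drop in luminescence (ONE-Glo) from an RORE-LUC reporter in CHO cells with doxycycline-inducible ROR-gamma; 2 hr compound pretreatment, 1 uM doxycycline, 16 hr incubation at 37 C.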

[7] = qHTS assay to identify small molecule agonists of the AP-1 signaling pathway - cell viability counter screen (AID 1159525; calls by dose curve; note: nearly all actives have a fitted effect of over 55% in size)
Method in brief: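 Each titration point was normalised to DMSO and tetra n-octyl ammonium bromide controls. The read was Cell Titer Glo luminescence after 30 min at RT, following 5 h compound exposure of ME-180 AP-1-bla cells at 37 °C.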

[8] = qHTS assay to identify small molecule agonists of the AP-1 signaling pathway (AID 1159526; calls by dose curve)
[9] = molecular target: Retinoic acid receptor RXR-alpha (Homo sapiens) (UniProt P19793); experiment: qHTS assay to identify small molecule agonists of the RXR signaling pathway (AID 1159527; calls by dose curve; note: nearly all actives have a fitted effect of over 35% in size)
Chain of Retinoic acid receptor RXR-alpha (Homo sapiens) (P19793 whole entry, looked up): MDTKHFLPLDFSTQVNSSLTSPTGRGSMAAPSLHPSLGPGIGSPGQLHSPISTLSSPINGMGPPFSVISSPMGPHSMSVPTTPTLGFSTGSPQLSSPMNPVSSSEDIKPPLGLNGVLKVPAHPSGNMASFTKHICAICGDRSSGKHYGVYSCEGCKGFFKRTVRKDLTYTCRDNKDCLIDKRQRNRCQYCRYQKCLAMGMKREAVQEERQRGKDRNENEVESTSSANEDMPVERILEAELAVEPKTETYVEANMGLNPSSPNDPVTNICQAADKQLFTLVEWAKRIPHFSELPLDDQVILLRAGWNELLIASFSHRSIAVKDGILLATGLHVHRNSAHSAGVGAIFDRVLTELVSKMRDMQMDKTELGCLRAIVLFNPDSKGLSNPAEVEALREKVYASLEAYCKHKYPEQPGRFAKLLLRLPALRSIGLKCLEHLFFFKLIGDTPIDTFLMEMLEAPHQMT
Method in brief: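 Agonist-mode beta-lactamase reporter assay: HEK 293T RXR-alpha-UAS-bla cells treated 16 hr at 37 C with compounds, 9-cis retinoic acid as positive control. LiveBLAzer FRET substrate, 405 nm excitation, 460/530 nm emission.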

[10] = qHTS assay to identify small molecule agonists of the RXR signaling pathway - cell viability counter screen (AID 1159529); note: nearly all actives have a fitted effect of over 50% in size
Method in brief: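 CellTiter-Glo luminescence gave viability in the wells also read for beta-lactamase. Cells (RXR-alpha-UAS-bla HEK 293T, 2% charcoal-stripped FBS medium) had 5 hr plating, then 16 hr compound exposure at 37 C; tetraoctyl ammonium bromide served as positive control.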

[11] = qHTS assay to identify small molecule antagonists of the retinoid acid receptor (RAR) signaling pathway - cell viability counter screen (AID 1159551); note: nearly all actives have a fitted effect of over 35% in size
Method in brief: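 Measured by luminescent ATP detection, viability reflects C3RL4 cells treated 6 h at 37 C with test chemicals in the presence of 1 uM (final) retinol.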

[12] = qHTS assay to identify small molecule antagonists of the retinoic acid receptor (RAR) signaling pathway (AID 1159552; note: nearly all actives have a fitted effect of over 50% in size)
Method in brief: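 Luminescent RARE reporter read-out in C3RL4 cells: 6 hr co-treatment at 37 C of test compounds with retinol at 1 uM final. Cells plated overnight beforehand; luciferase reagent incubated 30 min at room temperature before reading.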

[13] = qHTS assay to identify small molecule agonists of the retinoic acid receptor (RAR) signaling pathway (AID 1159553); conditions: C3RL4 RARE luciferase reporter, agonist, 6 h; activation: at 73.3 µM (top of the series); note: potency is the fitted concentration of half-maximal effect
Method in brief: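 6 hr compound exposure (DMSO vehicle) of overnight-plated C3RL4 RARE-luc cells at 37 C; luminescence quantified after 30 min RT with luciferase reagent.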

[14] = qHTS assay to identify small molecule antagonists of the estrogen related receptor (ERR) signaling pathway from Tox21 library - cell viability counter screen (AID 1224834); note: nearly all actives have a fitted effect of over 30% in size; note: potency is the fitted concentration of half-maximal effect
Method in brief: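 Seeded ERR cells were rested 6 h at 37 C/5% CO2 before compounds, positive and negative controls or DMSO were added. Incubation continued for 17.5 h, and viability was then quantified by CellTiter-Fluor fluorescence.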

[15] = molecular target: Luciferin 4-monooxygenase (Photinus pyralis) (UniProt P08659); experiment: qHTS assay to identify small molecule inhibitors of firefly luciferase (AID 1224835); note: nearly all actives have a fitted effect of over 25% in size; note: potency is the fitted concentration of half-maximal effect
Chain of Luciferin 4-monooxygenase (Photinus pyralis) (P08659 whole entry, looked up): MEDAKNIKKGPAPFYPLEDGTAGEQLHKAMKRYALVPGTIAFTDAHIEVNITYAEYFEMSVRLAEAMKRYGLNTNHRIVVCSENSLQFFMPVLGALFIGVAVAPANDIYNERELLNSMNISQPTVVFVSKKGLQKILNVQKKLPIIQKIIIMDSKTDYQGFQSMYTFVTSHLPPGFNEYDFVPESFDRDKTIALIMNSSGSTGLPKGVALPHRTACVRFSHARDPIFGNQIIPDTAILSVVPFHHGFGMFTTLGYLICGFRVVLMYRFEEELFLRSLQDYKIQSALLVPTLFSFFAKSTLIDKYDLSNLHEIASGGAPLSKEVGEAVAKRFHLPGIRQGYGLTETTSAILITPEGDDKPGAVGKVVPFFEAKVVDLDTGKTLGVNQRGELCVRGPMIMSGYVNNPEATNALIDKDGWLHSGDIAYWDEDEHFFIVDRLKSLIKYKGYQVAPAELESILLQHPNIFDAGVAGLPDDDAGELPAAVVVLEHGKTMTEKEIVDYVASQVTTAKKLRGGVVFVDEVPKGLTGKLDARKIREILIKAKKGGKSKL
Method in brief: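 Quantitative HTS format; KM concentrations of both substrates. Purified P. pyralis FLuc activity quantified from luminescence images.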

[16] = qHTS assay to identify small molecule antagonists of the constitutive androstane receptor (CAR) signaling pathway - cell viability counter screen (AID 1224837); note: nearly all actives have a fitted effect of over 45% in size
Method in brief: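 To flag cytotoxic false antagonists, HepG2 hCAR/CYP2B6-2.2kb cells were treated 23 hr with 15-concentration compound series and 50 nM CITCO at 37 C/5% CO2; CellTiter-Fluor fluorescence was the measured end point.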

[17] = qHTS assay to identify small molecule agonists of the endoplasmic reticulum stress response signaling pathway - cell viability counter screen (AID 1159517; calls by dose curve; note: nearly all actives have a fitted effect of over 50% in size)
Method in brief: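 Cytotoxicity of test compounds toward ESRE-bla HeLa cells was assessed after 5 hr exposure. The luminescent CellTiter-Glo signal was measured 30 min after reagent addition.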

[18] = qHTS assay to identify small molecule antagonists of the retinoid-related orphan receptor gamma (ROR-gamma) signaling pathway - cell viability counter screen (AID 1159520); note: nearly all actives have a fitted effect of over 50% in size
Method in brief: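 Tet-on ROR gamma CHO cells (1,000/well) were plated 4 hr, given compounds in DMSO for 2 hr at 37 C, then induced with 1 uM final doxycycline for 16 hr. Viability was read as ATP by CellTiter-Glo luminescence after 30 min.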

[19] = qHTS assay to identify small molecule agonists of the constitutive androstane receptor (CAR) signaling pathway - cell viability counter screen (AID 1224836); note: nearly all actives have a fitted effect of over 45% in size
Method in brief: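 Cell viability multiplexed with the CAR agonist screen: CellTiter-Fluor fluorescence after 23 hr at 37 C. HepG2-CYP2B6-hCAR cells got compounds at 15 concentrations with PK11195 at 0.75 uM final.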

[20] = molecular target: Nuclear receptor subfamily 1 group I member 3 (Homo sapiens) (UniProt Q14994); experiment: qHTS assay to identify small molecule antagonists of the constitutive androstane receptor (CAR) signaling pathway (AID 1224838);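 note: HepG2 cells stably expressing hCAR with CYP2B6 luciferase reporter stimulated by CITCO; nearly all actives have a fitted effect of over 40% in size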
Chain of Nuclear receptor subfamily 1 group I member 3 (Homo sapiens) (Q14994 whole entry, looked up): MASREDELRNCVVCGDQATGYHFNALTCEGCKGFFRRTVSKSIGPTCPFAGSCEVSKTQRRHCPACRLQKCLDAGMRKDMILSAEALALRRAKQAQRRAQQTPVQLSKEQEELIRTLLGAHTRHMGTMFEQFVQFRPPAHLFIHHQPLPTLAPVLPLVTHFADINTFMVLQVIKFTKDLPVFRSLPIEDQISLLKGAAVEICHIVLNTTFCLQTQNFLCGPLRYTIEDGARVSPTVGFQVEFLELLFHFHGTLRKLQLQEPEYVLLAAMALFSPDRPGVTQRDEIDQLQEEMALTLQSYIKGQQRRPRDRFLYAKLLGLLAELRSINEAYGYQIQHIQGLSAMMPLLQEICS
Method in brief: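 Human hepatoma HepG2 cells expressing hCAR and a CYP2B6 promoter (2.2 kb) luciferase construct; compound titration (15 points) with 50 nM CITCO final, 24 h at 37 C/5% CO2; luminescence via ONE-Glo after 30 min at room temperature.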

| SMILES | outcome [1] | outcome [2] | outcome [3] | outcome [4] | outcome [5] | outcome [6] | outcome [7] | outcome [8] | Potency [9] | outcome [10] | outcome [11] | Potency [12] | Potency [13] | Potency [14] | Potency [15] | Potency [16] | outcome [17] | outcome [18] | outcome [19] | Potency [20] |
| --- | --- | --- | --- | --- | --- | --- | --- | --- | --- | --- | --- | --- | --- | --- | --- | --- | --- | --- | --- | --- |
| COC(/C=C(\C)CCC=C(C)C)OC | inactive | inactive | inactive | inactive | inactive | inactive | inactive | inactive | inactive | inactive | inactive | inactive | inactive | inactive | inactive | inactive | – | – | – | – |
| CN(C)CCCNCCC#N | inactive | – | – | inactive | inactive | inactive | inactive | inactive | inactive | inactive | inactive | inactive | inactive | inactive | inactive | inactive | inactive | inactive | inactive | inactive |
| CNC(=O)NC | inactive | – | – | inactive | inactive | inactive | inactive | inactive | inactive | inactive | inactive | inactive | inactive | inactive | inactive | inactive | inactive | inactive | inactive | – |
| NC(=O)C1(N2CCCCC2)CCN(CCCC(=O)c2ccc(F)cc2)CC1 | – | inactive | inactive | inactive | inactive | inactive | inactive | inactive | inactive | inactive | inactive | inactive | inactive | inactive | inactive | inactive | – | inactive | – | – |
| CC1CCC(C(C)(C)S)C(=O)C1 (stereo unspecified) | inactive | inactive | inactive | inactive | inactive | inactive | inactive | inactive | inactive | inactive | inactive | inactive | inactive | inactive | inactive | – | – | – | inactive | – |
| CCCCOC(=O)[C@@H](C)Oc1ccc(Oc2ccc(C(F)(F)F)cn2)cc1 | inactive | inactive | inactive | inactive | inactive | inactive | inactive | inactive | inactive | inactive | inactive | inactive | inactive | inactive | inactive | inactive | – | inactive | inactive | inactive |
| O=S1(=O)CCCC1 | inactive | inactive | inactive | inactive | inactive | inactive | inactive | inactive | inactive | inactive | inactive | inactive | inactive | inactive | inactive | inactive | – | inactive | inactive | inactive |
| CCN1CN(CC)CN(CC)C1 | inactive | inactive | inactive | inactive | inactive | inactive | inactive | inactive | inactive | inactive | inactive | inactive | inactive | inactive | inactive | inactive | – | inactive | inactive | – |
| Cc1nc([N+](=O)[O-])cn1-c1ccc([N+](=O)[O-])cc1 | inactive | inactive | inactive | inactive | inactive | inactive | inactive | inactive | inactive | inactive | inactive | inactive | inactive | inactive | inactive | inactive | – | inactive | inactive | – |
| O=C(O)c1ccccc1C(=O)OCc1ccccc1 | inactive | inactive | inactive | inactive | inactive | inactive | inactive | inactive | inactive | inactive | inactive | inactive | 48.6 µM (active) | – | 39.9 µM (active) | inactive | – | inactive | inactive | inactive |
| COc1ccc(N=Nc2cc(C)c(N=Nc3ccc(S(=O)(=O)O)cc3)cc2OC)cc1 | inactive | inactive | inactive | inactive | inactive | inactive | inactive | inactive | inactive | – | inactive | inactive | inactive | 19.3 µM (active) | 44.8 µM (active) | – | – | inactive | – | inactive |
| COC(=O)CCC(=O)O | – | inactive | inactive | inactive | inactive | inactive | inactive | inactive | inactive | inactive | inactive | inactive | inactive | inactive | inactive | inactive | – | inactive | inactive | – |
| C[N+](C)(C)CC(O)CCl (stereo unspecified) | inactive | inactive | – | inactive | inactive | inactive | inactive | inactive | inactive | inactive | inactive | inactive | inactive | inactive | inactive | inactive | inactive | inactive | inactive | – |
| Cc1oc(=O)oc1CN1CCN(c2cc3c(cc2F)c(=O)c(C(=O)O)c2n3C(C)S2)CC1 (stereo unspecified) | inactive | inactive | inactive | inactive | inactive | inactive | inactive | inactive | inactive | inactive | inactive | inactive | inactive | inactive | inactive | – | – | inactive | inactive | – |
| Cc1cccc(C(=O)O)c1[N+](=O)[O-] | inactive | inactive | inactive | inactive | inactive | inactive | inactive | inactive | inactive | inactive | inactive | inactive | inactive | inactive | – | inactive | – | inactive | inactive | inactive |
